Rows were chosen to be rich in hits. Some 2.4% of all compounds tested hit in one or more screens of this group.
Cruzain noTriton: blocks cruzain activity in detergent-free assay; Potency, µM, for inactives: max response, negative = inhibition, hits mostly inhibitors; hit rate 2.3% among 200,000; purified cruzain, Z-FR-AMC fluorescence, no detergent; AID 1476; P25779;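 note: plate controls were enzyme without inhibitor for no effect and buffer without enzyme for full effect; nearly all actives have a fitted effect of over 40% in size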
Target sequence (P25779 123-467 limits assumed): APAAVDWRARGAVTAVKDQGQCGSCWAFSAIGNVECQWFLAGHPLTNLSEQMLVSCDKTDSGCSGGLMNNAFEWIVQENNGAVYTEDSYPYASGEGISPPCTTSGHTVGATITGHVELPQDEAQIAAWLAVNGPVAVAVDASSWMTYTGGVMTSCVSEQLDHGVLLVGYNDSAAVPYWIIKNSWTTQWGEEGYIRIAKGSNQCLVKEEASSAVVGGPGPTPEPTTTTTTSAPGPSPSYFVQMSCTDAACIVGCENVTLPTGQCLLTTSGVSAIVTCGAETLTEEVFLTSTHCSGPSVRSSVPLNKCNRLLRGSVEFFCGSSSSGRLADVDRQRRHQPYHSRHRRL
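Purified cruzain at 1.5 nM, pre-incubated 15 min with compound at room temperature in 100 mM sodium acetate pH 5.5, 5 mM DTT, 0.00005% Triton X-100. Reaction started with 2 uM Z-FR-AMC; AMC fluorescence increase over 60 s gives rate.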
Cruzain Triton: cruzain (T. cruzi) inhibition with detergent. hit rate 0.43% among 200,000. P25779. purified cruzain, Z-FR-AMC fluorescence, 0.01% Triton. Potency, µM, without a hit: max response, negative = inhibition, hits mostly inhibitors;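 note: plate controls were neutral wells for no effect and buffer without enzyme for full effect; nearly all actives have a fitted effect of over 40% in size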
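Detergent-containing arm of a paired screen for aggregation-based inhibition: 0.01% Triton X-100 present. Cruzain at 1.5 nM cleaved 2 uM Z-FR-AMC at pH 5.5 with 5 mM DTT; AMC fluorescence gain over 60 s measured activity.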
* = called active by the depositor; ? = inconclusive; ! = not confirmed by another sample. Calls come from the whole dose curve; as a rule, active = well fitted curve in the direction sought with a large enough effect; inconclusive = small, poorly fitted or top-dose-only effect, or another doubt; inactive = no such curve, though single readings can be large; an effect the other way counts as inactive or inconclusive. Potency is the fitted concentration of half-maximal effect.

SMILES	Cruzain noTriton	Cruzain Triton
FC(F)(F)c1ccccc1-c1cncnc1NCCN1CCOCC1	1%	5%
Cc1ccc(C(=O)NC(=S)Nc2ccc(-c3cc4ccccc4oc3=O)cc2)c(C)c1	?	-1%
COc1ccc(Oc2c(C(F)(F)F)oc3c(CN4CCCC(C)C4)c(O)ccc3c2=O)cc1 (stereo not drawn)	15%	-8%
CCCCCCc1cc2cc(S(=O)(=O)c3ccc(C)cc3)c(=O)oc2cc1O	-21%	-12%
c1ccc(-c2nnc(CSc3nc4ccccc4[nH]3)o2)cc1	13µM*	-25%
COC(=O)c1ccc(-c2nc3ccccc3o2)cc1	7%	2%
Cc1cccc(OCCn2cc(/C=N/NC(=O)c3ccncc3)c3ccccc32)c1	?	-8%
Cc1ccc(NC(=O)c2ccc(OC(=O)COc3cccc(Cl)c3)cc2)cc1	13µM*	-2%
CC(C)=CCc1c2c(c3occ(-c4ccc(O)c(O)c4)c(=O)c3c1O)C=CC(C)(C)O2	25µM*!	-1%
Fc1ccccc1-c1nc(-c2ccccc2)no1	11%	-5%
CCSc1nc(N)c(C#N)c(-c2ccco2)c1C#N	20µM*	?
CC(O)COC(C)(C)C (stereo not drawn)	-3%	3%
O=C(/C=C/c1ccc(Cl)c([N+](=O)[O-])c1)Nc1ccc(NC(=O)c2ccco2)cc1	?	3%
Cc1ccc(S(=O)(=O)N/N=C2/CC(c3ccccc3)Oc3ccccc32)cc1 (stereo not drawn)	25µM*	-3%
Cc1cccc(C(C)C)c1NC(=O)COC(=O)c1cccc(S(=O)(=O)N2CCc3ccccc3C2)c1	25µM*	1%
Cc1ccc(-n2c(=O)c3oc4ccccc4c3n(Cc3ccccc3F)c2=O)cc1C	-2%	1%
CCN(CC)C(=O)C(C)N(C#N)c1nc(SC)nc(N(C)C)n1 (stereo not drawn)	3%	0%
Cc1cccc(Cn2c(SCc3ccc(C(=O)NC4CCCCC4)cc3)nc3ccncc32)c1	-12%	1%
COc1cccc(-c2nc(N3CCN(Cc4ccccc4)CC3)c3ccccc3n2)c1O	-4%	-12%
Cc1ccc(N=Cc2c(O)n(-c3ccc4c(c3)OCO4)c(=O)c3ccccc23)cc1	3.2µM*	-3%
CC(=O)NCCCc1nc2ccccc2n1Cc1ccc(C)cc1	2%	3%
O=C(CSc1ccccc1)N1CCc2c([nH]c3ccccc23)C1c1ccc(F)cc1 (stereo not drawn)	?	2%
COc1ccccc1CNC(=O)CN1C(=O)c2cccnc2Oc2ccccc21	3%	-2%
COc1cc(/C=N/NC(=O)c2cc(-c3cccn3C)n[nH]2)cc(OC)c1OC	6%	-2%
CC(C)[C@H](NC(=O)OCc1ccccc1)C(=O)NCc1ccccc1	-10%	-3%
SMILES	Cruzain noTriton	Cruzain Triton
CC(C)n1cc(/C=C2/SC(=O)N(CC(=O)Nc3ccc4c(c3)OCO4)C2=O)c2ccccc21	10µM*	2%
O=C1C2=C(Nc3ccccc3SC2c2ccc(Cl)c(Cl)c2)c2ccccc21 (stereo not drawn)	10µM*	-2%
COc1ccc(N=C2C(=Nc3ccc(OC)cc3)N(c3ccc(N(C)C)cc3)C(=S)N2c2ccc(OC)cc2)cc1	7.9µM*	-5%
Cc1cnn(C(=S)NCc2ccc(Cl)cc2)c1	-28%	-29%
Cc1ccc(NC(=O)c2ccc(OC(=O)COc3ccc(Cl)cc3C)cc2)cc1	13µM*	7%
O=C(COC(=O)COc1ccc(Cl)cc1)NC1CCCCC1	2%	0%
COc1ccc(C(=O)Nc2cccc(-c3nc4cccnc4s3)c2C)c(OC)c1	15%	2%
CCOC(=O)c1ccc(CN(Cc2ccccc2)S(=O)(=O)c2ccc(C)cc2)cc1	-4%	-1%
N#Cc1ccc(-c2ccccc2)nc1SCC(=O)c1cc2ccccc2oc1=O	20µM*	-5%
Cc1cccc(CS(=O)(=O)Cc2ccc(C(=O)NC(C)c3ccccc3)o2)c1 (stereo not drawn)	13%	0%
Cc1ccc(S(=O)(=O)N2CCN(Cc3ccccc3)CC2)c(C)c1NS(C)(=O)=O	1%	-1%
O=C(Cn1c(=O)nc(-c2ccccc2)c2cc(Cl)ccc21)NCc1ccccc1	6%	0%
Cc1oc(-c2ccccc2F)nc1CS(=O)CC(=O)NC(C)C (stereo not drawn)	-17%	-1%
Cc1cccc(C)c1-n1c(C)cc(/C=N\Nc2ccc([N+](=O)[O-])cn2)c1C	16µM*	-4%
COc1ccccc1C1Nc2cccc3cccc(c23)N1	25µM*	-4%
CCCC(=O)Nc1cccc(OCc2cc(=O)n3cccc(C)c3n2)c1	-14%	6%
COc1ccc(/C=C/C(=O)Nc2ccccc2C(=O)O)cc1OC	-16%	-7%
COc1cc(NC(=O)COC(=O)C2CC2)c(C)cc1[N+](=O)[O-]	-2%	-5%
